# An excerpt weighted towards active compounds, which were near 8.8% of everything screened.
# HT1080 IDH1KD tx: qHTS for induction of synthetic lethality in tumor cells producing 2HG: qHTS for the HT-1080-IDH1KD cell line; 360,000 tested, 2% active; Potency, µM (highest dose often 46.1 µM), hits mostly cytotoxic; AID 686971, 2013; HT-1080 IDH1 knockdown viability, ATP luminescence, 48 h
#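 % activity derives from luminescence (CellTiter-Glo), normalised to DMSO and no-cell wells. HT-1080-IDH1KD cells, 750/well, had 48 h compound exposure at 37 °C.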
# IL-1B inflam inh: qHTS for Inhibitors of Inflammasome Signaling: IL-1-beta AlphaLISA Primary Screen; THP-1 LPS/ATP IL-1B secretion, AlphaLISA, 16 h; stronger effect = lower value; activity change, % at 57.5 µM; 360,000 tested, 4.7% active; in the data active = activity change below about -50%; inconclusive = mostly about -30% to -49%
#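 THP-1 cells pretreated 1 hr with compounds (up to 57.5 uM final), then stimulated with LPS (250 ng/mL final) plus ATP (1.25 mM final); secreted IL-1B measured by AlphaLISA after 16 hr, decreased signal indicating inhibition.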
# KB-3-1 cytotox: qHTS assay for MDR1-selective chemotherapeutics: Primary screen using the parental adenocarcinoma cell KB-3-1; KB-3-1 viability, CellTiter-Glo ATP luminescence, 72 h; Potency, µM (titrated, usually from 46.1 µM), usual class: cytotoxic; 400,000 tested, 1.4% active; also: nearly all actives have a fitted effect of over 60% in size
#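 Parental KB-3-1 viability, qHTS format: 72 h compound exposure, 37 °C; CellTiter-Glo; media-only wells and DMSO plates as controls; concentration-effect fits on corrected data.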
# KB-V1 MDR tox: qHTS assay for MDR1-selective chemotherapeutics: Primary screen using the drug-selected MDR subline cells KB-V1; KB-V1 MDR cells viability, CellTiter-Glo, 72 h; Potency, µM (titrated, usually from 46.1 µM), actives largely listed as cytotoxic; 400,000 tested, 3.4% active; AID 1347076, 2019; also: nearly all actives have a fitted effect of over 60% in size
#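 Cytotoxicity toward P-gp-expressing KB-V1 cells was determined as loss of CellTiter-Glo luminescence after 72 h at 37 degrees C. Compounds were tested in quantitative HTS format across a concentration range, with curves fitted to normalized data.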
# HT1080-NT tox: qHTS for induction of synthetic lethality in tumor cells producing 2HG: qHTS for the HT-1080-NT fibrosarcoma cell line | HT-1080-NT fibrosarcoma viability, CellTiter-Glo ATP luminescence, 48 h | Potency, µM (titrated, usually from 46.1 µM), usual class: cytotoxic | 360,000 tested, 1.6% active | AID 686970, 2013;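 also: NT is the 2HG producing partner of a matched IDH1 knockdown line; nearly all actives have a fitted effect of over 55% in size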
#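 Read-out is CellTiter-Glo luminescence after 10 minutes at room temperature, following 48 hours' compound treatment of HT-1080-NT cells (750 cells/well, RPMI, 5% FBS, 37 degrees C).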
# Hits are given with their value; n = inactive; u = inconclusive; x = no result shown. Unless noted, calls follow the shape of the dose curve; as a rule, active = well fitted curve in the direction sought with a large enough effect; inconclusive = small, poorly fitted or top-dose-only effect, or another doubt; inactive = no such curve, though single readings can be large; an effect the other way counts as inactive or inconclusive.
SMILES,HT1080 IDH1KD tx,IL-1B inflam inh,KB-3-1 cytotox,KB-V1 MDR tox,HT1080-NT tox
CC1(C(=O)NCCc2ccccc2)Cc2c(-c3ccc(C(N)=O)cc3)ccnc2O1 (stereo not drawn),n,n,n,n,n
CNc1nc(Cl)nc(Nc2ccccc2)n1,n,n,u,5.8µM,n
CCCCNc1c(-c2ccc(Sc3ccc(OC)cc3)cc2)nc2cc(C)ccn12,u,n,u,n,u
O=[N+]([O-])c1cccc(NNS(=O)(=O)c2ccccc2F)c1,5.8µM,n,n,n,u
CCN(CC)S(=O)(=O)c1ccc(N2CCOCC2)c(NC(=O)c2nn(C(C)C)c(=O)c3ccccc23)c1,n,n,n,u,n
Cc1ccc(/C=N/NC(=O)c2cc(C)oc2C)cc1,21µM,n,u,u,u
O=C(COc1ccccc1)NCC(c1ccco1)N1CCCCC1 (stereo not drawn),n,n,n,n,n
COC(=O)[C@@H](NC(=O)Nc1ccc(OC(F)(F)F)cc1)C(C)C,n,n,n,n,n
CN(CCO)c1nc(-c2cccs2)nc2ccccc12,n,x,x,x,n
O=C(C1CCCN(S(=O)(=O)c2cccc3nonc23)C1)N1CCN(c2ccccc2Cl)CC1 (stereo not drawn),n,-50.5,u,n,n
COc1ccc(OC)c(/C=C/C(=O)Nc2ccc3c(c2)CCC3)c1,n,n,n,16µM,n
Cc1ccc(N=C2NC(=O)CS2)cc1C,n,n,u,9.2µM,n
C=C1CCC[C@]2(C)C[C@H]3OC(=O)C(CN4CC(C)OC(C)C4)[C@H]3C[C@@H]12 (stereo partly drawn),u,-71.4,u,n,u
CC(NC(=O)C(=O)N1CCCCC1)C(c1cccs1)N1CCN(c2ccccc2)CC1 (stereo not drawn),n,n,n,n,n
COc1ccc(Nc2nc(C)cc(C)n2)cc1Cl,n,n,n,n,n
Fc1cccc(Cl)c1CSc1nnc(-c2ccncc2)o1,n,n,n,u,n
COc1cc(CNCCO)cc(Cl)c1OCc1ccccc1Cl,u,-91,n,n,u
O=C(Nc1ccccc1)c1cccc(S(=O)(=O)NCc2ccco2)c1,n,n,u,23µM,n
Cc1ccc(Nc2nc(N)nc(-c3oc4ccccc4c3C)n2)cc1,0.0103µM,n,0.184µM,u,0.0065µM
CC(/C=C1\SC(=S)N(CCCC(=O)Nc2ccc(C(=O)O)c(O)c2)C1=O)=C\c1ccccc1,n,-55,n,n,n
COc1ccc(C2=CC(=O)OC3(CCCCC3)O2)cc1,n,n,n,n,n
O=S(=O)(Nc1ccc(-c2nc3cccnc3s2)cc1)c1ccccc1F,n,n,n,n,n
Cc1ccc(-c2c[n+](Cc3ccc(Cl)c(Cl)c3)c3n2CCC3)cc1,u,-79,3.7µM,n,u
CCOC(=O)c1ccc(NC(=O)CCc2c(C)nc3cc(-c4ccc(OC)cc4OC)nn3c2C)cc1,x,x,n,n,x
O=C(NNC(=O)c1ccccc1[N+](=O)[O-])Nc1ccc(Cl)cc1,n,n,n,n,n
SMILES,HT1080 IDH1KD tx,IL-1B inflam inh,KB-3-1 cytotox,KB-V1 MDR tox,HT1080-NT tox
CN(C)CCNc1ncnc2oc(-c3ccccc3)c(-c3ccccc3)c12,n,-70,n,n,n
O=C1c2cccc3c([N+](=O)[O-])ccc(c23)C(=O)N1CCc1ccccn1,n,n,n,n,n
CO/C=C\C=C/c1nnn(-c2ccc(Cl)cc2)n1,u,n,n,n,n
Cc1cccc(NC(=S)NC(=O)/C=C/c2ccco2)c1,u,n,4.61µM,5.17µM,u
C=CCn1c(COc2ccc(F)cc2)nnc1SCC(=O)c1c[nH]c2c(CC)cccc12,n,n,n,13µM,n
CCOC(=O)C1=C(O)C(=O)NC(c2ccccc2)=C(OCC)C1,n,n,u,n,n
COc1ccccc1C(=O)NNC(=S)NC(=O)c1cc(OC)c(OC)c(OC)c1,u,n,n,n,n
COc1c(C(CC(C)C)OC(C)=O)ccc2c1C(=O)OCc1cc(C)cc(O)c1O2 (stereo not drawn),u,n,u,n,n
COC(=O)c1c(NC(=O)CC2SC(N)=NC2=O)sc(C)c1C (stereo not drawn),n,n,n,n,n
Cc1cccc(C)c1NC(=O)c1nc(S(=O)(=O)Cc2ccccc2F)ncc1Cl,x,x,u,n,x
CC(C)CNC(=O)CSc1nc2nn(-c3ccccc3)c(=O)c-2c2n1CCCCC2,n,-52.9,n,u,n
COc1ccc(/C=N/NC(=O)c2[nH]c3ccc(Cl)cc3c2-c2ccccc2)c(C(=O)O)c1OC,u,n,n,n,n
CC(C(=O)NC(=O)NC1CCCCC1)N1CCN(c2ccc(O)cc2)CC1 (stereo not drawn),n,n,n,23µM,n
Cc1cc2nn(-c3ccc(F)cc3)nc2cc1NC(=O)c1cccc2ccccc12,x,x,n,n,x
CCOc1ccc(NC(=O)CCC(=O)N/N=C2\CCCc3ccccc32)cc1,n,n,n,n,n
COc1ccc(C(=O)Nc2ccccc2N2CCOCC2)cc1[N+](=O)[O-],n,n,n,21µM,n
N#Cc1nc(N)nc(N2CCCCC2)n1,x,x,n,n,x
Cc1ccc(Oc2nc3ccccn3c(=O)c2/C=C(\C#N)C(=O)Nc2c(C)n(C)n(-c3ccccc3)c2=O)cc1,n,-61,n,n,n
CCOC(=O)c1c(C)nc2sc(C(=O)Nc3ccc(OC)cc3)c(N)c2c1-c1ccc(OC)cc1,u,n,5.8µM,4.1µM,u
COC(=O)c1ccc(/C=N/NC(=O)c2ccccc2Cl)cc1,n,n,n,n,n
COc1ccccc1NS(=O)(=O)c1cccc(NC(=O)NCCCl)c1,n,n,n,n,n
COCCN(CC(=O)Nc1cccc(C)c1C)C(=O)c1cc(-c2cccs2)nn1-c1ccccc1,n,n,n,n,n
CCC1CCC(N2CCN(c3ccc([N+](=O)[O-])cc3)CC2)CC1 (stereo not drawn),u,-60,n,n,n
CC(C)(C)c1ccc(C(=O)N2CCN(CCNC(=O)C(=O)NCc3ccc(Cl)cc3)CC2)cc1,u,-67,u,n,u
COC1=C(Nc2ccccc2)C(=O)c2ccccc2C1=O,13µM,u,21µM,u,u
C[C@H](NC(=O)c1nc[nH]c1C(=O)N[C@@H](CCCCNC(=O)OC(C)(C)C)C(=O)OC(C)(C)C)c1ccccc1,u,-52.3,u,20.6µM,u
Cc1cc(C)c(CSc2ncc(-c3ccc([N+](=O)[O-])cc3)[nH]2)c(C)c1,26µM,-59,u,23µM,u
Cc1cc2c(cc1C)-n1nnnc1C(N1CCN(c3ccccn3)CC1)C(c1ccc3c(c1)OCO3)=N2 (stereo not drawn),n,n,n,n,n
Brc1ccc(-c2cn3c(n2)CCc2ccc4cccnc4c2-3)cc1,n,n,n,16.4µM,n
